Results filed as inconclusive are left out. A call without a number means that no potency is given here. The source made the active and inactive calls. Unless noted, the call rests on the fitted dose curve; in most records, active means well fitted curve in the direction sought with a large enough effect in the repeat runs; inconclusive means weak or mixed curves; inactive means no such curve, though single readings can be large; an effect the other way counts as inactive or inconclusive.
How the values were obtained:
[1] = qHTS assay to test for compound auto fluorescence at 535 nm (green) in HEK293 cells (AID 720680); further: potency means the concentration at half of the fitted maximal effect
[2] = qHTS assay to test for compound auto fluorescence at 460 nm (blue) in HEK293 cell free culture (AID 720681)
How it was run: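 Blue fluorescence (Ex 405/Em 460 nm, triamterene-equivalent) was read immediately after pin transfer of compound or DMSO into medium (DMEM, 10% FBS) without cells.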

[3] = qHTS assay to test for compound auto fluorescence at 535 nm (green) in HEK293 cell free culture (AID 720682); further: potency means the concentration at half of the fitted maximal effect
How it was run: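 No cells present: wells hold DMEM supplemented with 10% FBS, into which compound or vehicle is pinned. Green emission is then recorded (485 nm excitation, 535 nm emission) and scaled to fluorescein.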

[4] = qHTS assay to test for compound auto fluorescence at 590 nm (red) in HepG2 cell free culture (AID 720684)
How it was run: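 No cells present: MEM + 10% FBS only. Compound pinned in, red label read (540/590 nm). Activity = fluorescence equivalent to Rose Bengal sodium.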

[5] = qHTS assay to test for compound auto fluorescence at 460 nm (blue) in HepG2 cell free culture (AID 720685)
How it was run: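 Cell-free plates of MEM plus 10% FBS received 23 nL compound or DMSO vehicle; blue-channel (405/460 nm) intensity scored against triamterene as reference fluorophore.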

[6] = qHTS assay to test for compound auto fluorescence at 535 nm (green) in HepG2 cell free culture (AID 720686); further: potency means the concentration at half of the fitted maximal effect
[7] = qHTS assay to test for compound auto fluorescence at 460 nm (blue) in HepG2 cells (AID 720687)
How it was run: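 Blue-channel autofluorescence (Ex/Em 405/460 nm, triamterene-equivalent) was measured after 1 hr compound exposure at 37 C, 5% CO2. Cells were HepG2, plated overnight at 37 C in MEM plus 10% FBS.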

[8] = target: Glucocorticoid receptor (Homo sapiens) (UniProt P04150); test: qHTS assay to identify small molecule agonists of the glucocorticoid receptor (GR) signaling pathway (AID 720691; active means well fitted activation curve with a large enough effect in the signal ratio in the repeat runs, not every such curve was filed as active; the % refers to the signal ratio); conditions: GR-bla HeLa, beta-lactamase reporter ratio, 18 h; activation: at 62.4 µM (top of the series)
How it was run: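 Cells: GR-bla HeLa, endogenous GR with stably integrated GRE-beta-lactamase reporter. Treatment 18 h, 37 C, compounds delivered in DMSO. Detection via LiveBLAzer B/G FRET substrate, 2 h RT, fluorescence intensity.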

[9] = qHTS assay to identify small molecule antagonists of the glucocorticoid receptor (GR) signaling pathway - cell viability counter screen (AID 720693); further: nearly all actives have a fitted effect of over 55% in size
[10] = qHTS assay for identifying genotoxic compounds that show differential cytotoxicity against isogenic chicken DT40 cell lines with known DNA damage response pathways - wild type cell line (AID 743012); further: nearly all actives have a fitted effect of over 60% in size; further: potency means the concentration at half of the fitted maximal effect
How it was run: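 Luminescent ATP viability signal (CellTiter-Glo, 30 min RT) recorded after wild type DT40 cells were incubated with compounds for 40 h at 37 C/5% CO2.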

[11] = qHTS assay for identifying genotoxic compounds that show differential cytotoxicity against isogenic chicken DT40 cell lines with known DNA damage response pathways - Rev3 mutant cell line (AID 743014); further: nearly all actives have a fitted effect of over 55% in size; further: potency means the concentration at half of the fitted maximal effect
[12] = qHTS assay for identifying genotoxic compounds that show differential cytotoxicity against isogenic chicken DT40 cell lines with known DNA damage response pathways - Rad54/Ku70 mutant cell line (AID 743015); further: nearly all actives have a fitted effect of over 60% in size; further: potency means the concentration at half of the fitted maximal effect
[13] = qHTS assay to identify small molecule antagonists of the androgen receptor (AR) signaling pathway - cell viability counter screen (AID 743033; further: nearly all actives have a fitted effect of over 45% in size)
[14] = target: Androgen receptor (Homo sapiens) (UniProt P10275); test: qHTS assay to identify small molecule antagonists of the androgen receptor (AR) signaling pathway (AID 743035; active means well fitted inhibition curve with a large enough effect in the signal ratio in the repeat runs, not every such curve was filed as active; the % refers to the signal ratio)
How it was run: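 Quantitative HTS of the Tox21 10K library used HEK293 AR-UAS-bla cells stimulated with R1881 alongside compound for 16 h at 37C, followed by beta-lactamase FRET detection (LiveBLAzer B/G, 2 h, RT).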

[15] = target: Androgen receptor (Homo sapiens) (UniProt P10275); test: qHTS assay to identify small molecule agonists of the androgen receptor (AR) signaling pathway using the MDA cell line (AID 743040; further: nearly all actives have a fitted effect of over 20% in size)
How it was run: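 Stable MMTV-luciferase reporter in MDA-kb2 cells; note the promoter carries GR as well as AR response elements. 16 h compound treatment, 37C, 0% CO2; ONE-Glo luminescence endpoint.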

[16] = qHTS assay to identify small molecule antagonists of the androgen receptor (AR) signaling pathway using the MDA cell line - cell viability counter screen (AID 743041; further: nearly all actives have a fitted effect of over 45% in size)
How it was run: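 Using the breast carcinoma line MDA-kb2 AR-luc, test chemicals were co-incubated with R1881 for 16 h; CellTiter-Fluor reagent, added at 15.5 h, provided a fluorescence measure of live cells.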

[17] = target: Androgen receptor (Homo sapiens) (UniProt P10275); test: qHTS assay to identify small molecule antagonists of the androgen receptor (AR) signaling pathway using the MDA cell line (AID 743042; further: nearly all actives have a fitted effect of over 55% in size; further: potency means the concentration at half of the fitted maximal effect)
How it was run: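 Antagonist mode: compounds plus R1881 agonist added to MDA-kb2 AR-luc cells, incubated 16 h at 37C. Luciferase reporter luminescence quantified, with multiplexed CellTiter-Fluor readout for cell viability.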

[18] = target: Glucocorticoid receptor (Homo sapiens) (UniProt P04150); test: qHTS assay to identify small molecule antagonists of the glucocorticoid receptor (GR) signaling pathway (AID 720692; active means well fitted inhibition curve with a large enough effect in the signal ratio in the repeat runs, not every such curve was filed as active; the % refers to the signal ratio)
How it was run: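 Quantitative HTS in antagonist format: HeLa cells expressing endogenous GR and a stably integrated GRE-bla reporter, stimulated with 5 nM dexamethasone (final) alongside test compounds for 18 h.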

[19] = target: Androgen receptor (Homo sapiens) (UniProt P10275); test: qHTS assay to identify small molecule agonists of the androgen receptor (AR) signaling pathway (AID 743036; active means well fitted activation curve with a large enough effect in the signal ratio in the repeat runs, with a control signal flat, not every such curve was filed as active; the % refers to the signal ratio)
How it was run: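 Quantitative HTS of the Tox21 10K library in HEK293 cells bearing a stably integrated UAS-controlled beta-lactamase reporter. Compound exposure lasted 16 h at 37C. Reporter activity was detected by FRET substrate fluorescence after 2 h at room temperature.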

[20] = qHTS assay to test for compound auto fluorescence at 590 nm (red) in HEK293 cell free culture (AID 720683)
How it was run: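 Red-channel autofluorescence of compounds in culture medium (DMEM, 10% FBS), no cells, measured at 540/590 nm. Rose Bengal sodium is the reference fluorophore for equivalence.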
Tags describe the fitted curve by direction and shape or compound fluorescence and quenching.

Chain of Glucocorticoid receptor (Homo sapiens) (P04150 whole entry, looked up): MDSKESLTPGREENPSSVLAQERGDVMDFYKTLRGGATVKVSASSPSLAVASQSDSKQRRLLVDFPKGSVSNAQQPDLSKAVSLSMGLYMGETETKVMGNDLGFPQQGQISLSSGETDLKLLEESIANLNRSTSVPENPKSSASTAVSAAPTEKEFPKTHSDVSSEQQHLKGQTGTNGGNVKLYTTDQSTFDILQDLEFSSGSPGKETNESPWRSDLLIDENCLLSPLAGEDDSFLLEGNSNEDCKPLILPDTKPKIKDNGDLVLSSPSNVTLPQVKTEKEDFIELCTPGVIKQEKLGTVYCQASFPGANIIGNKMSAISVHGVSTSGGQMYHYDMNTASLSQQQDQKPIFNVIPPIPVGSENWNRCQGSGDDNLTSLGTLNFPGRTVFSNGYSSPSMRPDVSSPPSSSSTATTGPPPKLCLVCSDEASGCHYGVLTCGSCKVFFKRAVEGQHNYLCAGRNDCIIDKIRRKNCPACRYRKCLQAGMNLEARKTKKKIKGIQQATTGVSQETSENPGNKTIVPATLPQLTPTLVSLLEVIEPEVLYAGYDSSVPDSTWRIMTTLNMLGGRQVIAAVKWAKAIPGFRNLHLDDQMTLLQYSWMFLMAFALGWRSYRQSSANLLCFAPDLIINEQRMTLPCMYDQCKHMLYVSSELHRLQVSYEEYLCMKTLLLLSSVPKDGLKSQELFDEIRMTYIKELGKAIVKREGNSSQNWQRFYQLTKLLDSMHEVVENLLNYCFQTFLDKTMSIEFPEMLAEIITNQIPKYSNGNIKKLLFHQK
Chain of Androgen receptor (Homo sapiens) (P10275 whole entry, looked up): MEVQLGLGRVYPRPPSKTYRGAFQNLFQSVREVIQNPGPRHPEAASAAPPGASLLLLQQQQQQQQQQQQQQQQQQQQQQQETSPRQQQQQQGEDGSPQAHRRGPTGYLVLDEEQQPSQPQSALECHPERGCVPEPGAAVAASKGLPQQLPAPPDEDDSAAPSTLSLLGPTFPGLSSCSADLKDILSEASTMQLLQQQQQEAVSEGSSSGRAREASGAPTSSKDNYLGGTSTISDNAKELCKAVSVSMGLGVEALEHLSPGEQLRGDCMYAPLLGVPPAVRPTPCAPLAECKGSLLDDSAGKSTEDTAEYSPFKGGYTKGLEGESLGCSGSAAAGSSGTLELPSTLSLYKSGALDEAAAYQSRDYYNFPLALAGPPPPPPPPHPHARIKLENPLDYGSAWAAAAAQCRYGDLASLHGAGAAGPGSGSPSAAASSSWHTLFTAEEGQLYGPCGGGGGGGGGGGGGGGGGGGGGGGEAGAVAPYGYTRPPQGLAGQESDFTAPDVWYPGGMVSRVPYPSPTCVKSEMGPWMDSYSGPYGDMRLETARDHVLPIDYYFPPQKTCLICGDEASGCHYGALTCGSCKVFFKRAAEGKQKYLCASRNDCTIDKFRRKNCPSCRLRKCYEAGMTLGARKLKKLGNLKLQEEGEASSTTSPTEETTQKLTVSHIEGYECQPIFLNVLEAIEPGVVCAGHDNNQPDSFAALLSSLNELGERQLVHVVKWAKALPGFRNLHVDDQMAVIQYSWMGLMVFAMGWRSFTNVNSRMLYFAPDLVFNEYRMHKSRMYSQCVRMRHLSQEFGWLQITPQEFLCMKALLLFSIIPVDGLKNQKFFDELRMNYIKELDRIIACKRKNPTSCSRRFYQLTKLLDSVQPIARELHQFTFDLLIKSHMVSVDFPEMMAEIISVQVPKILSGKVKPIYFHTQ

| Compound | Potency [1] | Potency [2] | Potency [3] | Potency [4] | outcome [5] | Potency [6] | outcome [7] | Potency [8] | Potency [9] | Potency [10] | Potency [11] | Potency [12] | Potency [13] | Potency [14] | Potency [15] | Potency [16] | Potency [17] | Potency [18] | Potency [19] | Potency [20] |
| --- | --- | --- | --- | --- | --- | --- | --- | --- | --- | --- | --- | --- | --- | --- | --- | --- | --- | --- | --- | --- |
| O=C(O)CCC/C=C\C[C@@H]1[C@@H](/C=C/[C@@H](O)COc2cccc(C(F)(F)F)c2)[C@H](O)C[C@@H]1O | inactive | inactive | inactive | inactive | inactive | inactive | inactive | inactive | inactive | inactive | inactive | inactive | inactive | inactive | inactive | inactive | inactive | – | – | – |
| Cc1cc(Nc2ccccc2C(=O)O)ccc1Cl | inactive | inactive | inactive | inactive | inactive | inactive | inactive | inactive | inactive | – | 29.8 µM (active) | – | inactive | – | inactive | inactive | inactive | inactive | – | – |
| CCCCCCCCCCCCCCCC(=O)OC[C@@H](NC(=O)C(Cl)Cl)[C@H](O)c1ccc([N+](=O)[O-])cc1 | inactive | inactive | inactive | inactive | – | inactive | inactive | – | inactive | inactive | inactive | inactive | inactive | – | – | inactive | – | – | – | – |
| O=C(O)CO.[NH2-].[NH2-].[Pt+2] | inactive | inactive | inactive | inactive | inactive | inactive | inactive | – | inactive | inactive | – | inactive | inactive | – | – | inactive | – | – | – | – |
| COc1ccc2c(=O)c(C)c(-c3ccccc3)oc2c1CN(C)C | inactive | inactive | inactive | – | – | inactive | inactive | inactive | inactive | – | inactive | 18.8 µM (active) | inactive | inactive | inactive | – | inactive | – | inactive | – |
| CC(=O)Oc1cc(C)c(OC(C)=O)c2ccccc12 | – | inactive | inactive | inactive | inactive | inactive | inactive | inactive | inactive | 21.1 µM (active) | 23.7 µM (active) | 23.7 µM (active) | – | – | – | inactive | – | – | – | inactive |
| CCCCCCCCCCCCCCCC(=O)OC[C@@H](O)[C@H]1OC[C@H](O)[C@H]1O | inactive | inactive | inactive | inactive | – | inactive | inactive | inactive | inactive | inactive | – | inactive | inactive | – | – | inactive | – | – | – | – |
| CN(C)c1ccc(C(=C2C=CC(=[N+](C)C)C=C2)c2c(O)c(S(=O)(=O)[O-])cc3cc(S(=O)(=O)O)ccc23)cc1 | inactive | inactive | inactive | – | inactive | inactive | inactive | inactive | inactive | 11.9 µM (active) | – | 13.3 µM (active) | – | inactive | inactive | – | 11.9 µM (active) | inactive | inactive | – |
| NC(=O)C[C@@H](N)C(=O)O | inactive | inactive | inactive | inactive | inactive | inactive | inactive | inactive | – | inactive | inactive | inactive | inactive | – | – | inactive | – | – | – | – |
| CC(=O)O[C@H]1C[C@@H]2CC[C@@H]3[C@H](CC[C@@]4(C)[C@H]3C[C@H](N3CC[N+](C)(C)CC3)[C@@H]4OC(C)=O)[C@@]2(C)C[C@@H]1N1CC[N+](C)(C)CC1 | inactive | inactive | inactive | inactive | inactive | inactive | inactive | – | inactive | inactive | inactive | inactive | inactive | – | – | inactive | – | – | – | – |
| COc1ccc2c(c1)OC(C)(C)C(c1ccccc1)C2c1ccc(OCCN2CCCC2)cc1 (configuration not stated) | inactive | inactive | inactive | inactive | inactive | inactive | inactive | – | – | 3.76 µM (active) | 5.31 µM (active) | 5.96 µM (active) | – | – | – | – | – | – | – | – |
| CCCCCCCCCCCC(=O)OC[C@@H](O)C1OC[C@H](O)[C@H]1O (some centres not stated) | inactive | inactive | inactive | inactive | inactive | inactive | inactive | inactive | inactive | inactive | inactive | inactive | inactive | – | – | inactive | – | – | – | – |
| O=C(O)CN(CC(=O)O)CC1=CC2C(=CC1=O)Oc1cc(O)c(CN(CC(=O)O)CC(=O)O)cc1C21OC(=O)c2ccccc21 (configuration not stated) | 11.2 µM [fluorescent] (active) | inactive | 11.2 µM [fluorescent] (active) | – | inactive | 11.2 µM [fluorescent] (active) | inactive | – | inactive | inactive | – | inactive | inactive | – | inactive | – | inactive | – | – | – |
| CS(=O)(=O)OCC(O)C(O)COS(C)(=O)=O (configuration not stated) | inactive | inactive | inactive | inactive | inactive | inactive | inactive | inactive | inactive | 8.41 µM (active) | 1.33 µM (active) | 23.7 µM (active) | – | inactive | inactive | inactive | inactive | – | inactive | – |
| CC(O)[C@@H]1NC(=O)[C@H](CCCCN)NC(=O)[C@@H](Cc2c[nH]c3ccccc23)NC(=O)[C@H](Cc2ccccc2)NC(=O)[C@@H](NC(=O)[C@H](N)Cc2ccccc2)CSSC[C@@H](C(=O)N[C@H](CO)[C@@H](C)O)NC1=O (some centres not stated) | inactive | inactive | inactive | inactive | inactive | inactive | inactive | inactive | inactive | inactive | inactive | inactive | – | – | – | inactive | – | inactive | – | – |
| CC(C)Cc1ccc([C@@H](C)C(=O)NS(C)(=O)=O)cc1 | inactive | inactive | inactive | inactive | inactive | inactive | inactive | – | – | – | – | – | inactive | – | – | inactive | – | – | – | – |
